Consider six sequences from PMC11006913.

Holding throughout (experiment): PBM; 200 nM protein, PBS
Common to all, as to settings: dsDNA, one strand shown

In test [1] the target is T1, SIX6 (Homo sapiens, UniProt O95475 114-200, L167I).
T1 sequence: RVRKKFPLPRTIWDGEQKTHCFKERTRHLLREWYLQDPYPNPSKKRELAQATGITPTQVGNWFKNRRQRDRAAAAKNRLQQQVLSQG

Test [2] addresses T2, SIX6 (Homo sapiens, UniProt O95475 114-200, L143V).
T2 sequence: T1 sequence with L30V, I54L

The target of test [3] is T3, SIX6 (Homo sapiens, UniProt O95475 114-200, H141N).
T3 sequence: T1 sequence with H28N, I54L

Test [4] concerns the target T4, SIX6 (Homo sapiens, UniProt O95475 114-200, T165P).
T4 sequence: T1 sequence with T52P, I54L

Test [5] deals with T5, SIX6 (Homo sapiens, UniProt O95475 114-200, L167M).
T5 sequence: T1 sequence with I54M

In test [6] the target is T6, SIX6 (Homo sapiens, UniProt O95475 114-200, L143M).
T6 sequence: T1 sequence with L30M, I54L

Test [7] deals with T7, SIX6 (Homo sapiens, UniProt O95475 114-200, L143I).
T7 sequence: T1 sequence with L30I, I54L

Test [8] deals with T8, SIX6 (Homo sapiens, UniProt O95475 114-200, T165G).
T8 sequence: T1 sequence with T52G, I54L

Test [9] concerns the target T9, SIX6 (Homo sapiens, UniProt O95475 114-200, T139Q).
T9 sequence: T1 sequence with T26Q, I54L

Test [10] addresses T10, SIX6 (Homo sapiens, UniProt O95475 114-200, T165A).
T10 sequence: T1 sequence with T52A, I54L

Test [11] has as its target T11, SIX6 (Homo sapiens, UniProt O95475 114-200, L167V).
T11 sequence: T1 sequence with I54V

The target of test [12] is T12, SIX6 (Homo sapiens, UniProt O95475 114-200).
T12 sequence: T1 sequence with I54L

In test [13] the target is T13, SIX6 (Homo sapiens, UniProt O95475 114-200, T165I).
T13 sequence: T1 sequence with T52I, I54L

Residue numbers refer to the chain shown, from its start.

For the sequence AGGGTATC, the binding signal with SIX6 [1] is 11.2 upbm affinity estimate (log intensity, higher = more binding, comparable within an allelic series); with SIX6 [2], 10.2 upbm affinity estimate (log intensity, higher = more binding, comparable within an allelic series); with SIX6 [3], 11.2 upbm affinity estimate (log intensity, higher = more binding, comparable within an allelic series); in the test with SIX6 [4], 9.36 upbm affinity estimate (log intensity, higher = more binding, comparable within an allelic series); with SIX6 [5] it was 10.7 upbm affinity estimate (log intensity, higher = more binding, comparable within an allelic series); with SIX6 [6] it was 11 upbm affinity estimate (log intensity, higher = more binding, comparable within an allelic series). For the same sequence, the binding signal is 10.4 upbm affinity estimate (log intensity, higher = more binding, comparable within an allelic series) with SIX6 [7]; 11.4 upbm affinity estimate (log intensity, higher = more binding, comparable within an allelic series) with SIX6 [8]; 11.4 upbm affinity estimate (log intensity, higher = more binding, comparable within an allelic series) in the test with SIX6 [9]; 11.1 upbm affinity estimate (log intensity, higher = more binding, comparable within an allelic series) in the test with SIX6 [10]; 10.9 upbm affinity estimate (log intensity, higher = more binding, comparable within an allelic series) in the test with SIX6 [11]; 11.1 upbm affinity estimate (log intensity, higher = more binding, comparable within an allelic series) with SIX6 [12]. For the same sequence, in the test with SIX6 [13], the binding signal is 11 upbm affinity estimate (log intensity, higher = more binding, comparable within an allelic series).

For ATGATACG, the binding signal with SIX6 [1] was 11.2 upbm affinity estimate (log intensity, higher = more binding, comparable within an allelic series); with SIX6 [2], 10.3 upbm affinity estimate (log intensity, higher = more binding, comparable within an allelic series); in the test with SIX6 [3], 11.2 upbm affinity estimate (log intensity, higher = more binding, comparable within an allelic series); in the test with SIX6 [4], 9.78 upbm affinity estimate (log intensity, higher = more binding, comparable within an allelic series); in the test with SIX6 [5] it was 10.6 upbm affinity estimate (log intensity, higher = more binding, comparable within an allelic series); in the test with SIX6 [6] it was 11 upbm affinity estimate (log intensity, higher = more binding, comparable within an allelic series). In addition, the binding signal was 10.4 upbm affinity estimate (log intensity, higher = more binding, comparable within an allelic series) in the test with SIX6 [7]; 11.3 upbm affinity estimate (log intensity, higher = more binding, comparable within an allelic series) in the test with SIX6 [8]; 11.2 upbm affinity estimate (log intensity, higher = more binding, comparable within an allelic series) with SIX6 [9]; 11.1 upbm affinity estimate (log intensity, higher = more binding, comparable within an allelic series) with SIX6 [10]; 11 upbm affinity estimate (log intensity, higher = more binding, comparable within an allelic series) in the test with SIX6 [11]; 11 upbm affinity estimate (log intensity, higher = more binding, comparable within an allelic series) with SIX6 [12]. Besides, in the test with SIX6 [13], the binding signal is 10.9 upbm affinity estimate (log intensity, higher = more binding, comparable within an allelic series).

For the sequence CGTGATAC, the binding signal is 11.2 upbm affinity estimate (log intensity, higher = more binding, comparable within an allelic series) with SIX6 [1]; 10.3 upbm affinity estimate (log intensity, higher = more binding, comparable within an allelic series) in the test with SIX6 [2]; 11.3 upbm affinity estimate (log intensity, higher = more binding, comparable within an allelic series) with SIX6 [3]; 9.72 upbm affinity estimate (log intensity, higher = more binding, comparable within an allelic series) with SIX6 [4]; 10.6 upbm affinity estimate (log intensity, higher = more binding, comparable within an allelic series) in the test with SIX6 [5]; 11.1 upbm affinity estimate (log intensity, higher = more binding, comparable within an allelic series) in the test with SIX6 [6]. The binding signal was 10.4 upbm affinity estimate (log intensity, higher = more binding, comparable within an allelic series) in the test with SIX6 [7]; 11.3 upbm affinity estimate (log intensity, higher = more binding, comparable within an allelic series) with SIX6 [8]; 11.3 upbm affinity estimate (log intensity, higher = more binding, comparable within an allelic series) in the test with SIX6 [9]; 11.2 upbm affinity estimate (log intensity, higher = more binding, comparable within an allelic series) with SIX6 [10]; 10.9 upbm affinity estimate (log intensity, higher = more binding, comparable within an allelic series) with SIX6 [11]; 11 upbm affinity estimate (log intensity, higher = more binding, comparable within an allelic series) with SIX6 [12]. The binding signal in the test with SIX6 [13] was 11 upbm affinity estimate (log intensity, higher = more binding, comparable within an allelic series).

On to ATGGCCCG, for which the binding signal with SIX6 [1] is 8.97 upbm affinity estimate (log intensity, higher = more binding, comparable within an allelic series); with SIX6 [2], 8.9 upbm affinity estimate (log intensity, higher = more binding, comparable within an allelic series); in the test with SIX6 [3], 9.08 upbm affinity estimate (log intensity, higher = more binding, comparable within an allelic series); in the test with SIX6 [4], 9.03 upbm affinity estimate (log intensity, higher = more binding, comparable within an allelic series); in the test with SIX6 [5] it was 9 upbm affinity estimate (log intensity, higher = more binding, comparable within an allelic series); with SIX6 [6], 8.97 upbm affinity estimate (log intensity, higher = more binding, comparable within an allelic series). Besides, the binding signal in the test with SIX6 [7] is 8.99 upbm affinity estimate (log intensity, higher = more binding, comparable within an allelic series); with SIX6 [8], 9.03 upbm affinity estimate (log intensity, higher = more binding, comparable within an allelic series); with SIX6 [9] it was 9.09 upbm affinity estimate (log intensity, higher = more binding, comparable within an allelic series); in the test with SIX6 [10], 8.99 upbm affinity estimate (log intensity, higher = more binding, comparable within an allelic series); with SIX6 [11] it was 8.99 upbm affinity estimate (log intensity, higher = more binding, comparable within an allelic series); with SIX6 [12], 9 upbm affinity estimate (log intensity, higher = more binding, comparable within an allelic series). In the test with SIX6 [13], the binding signal was 9.05 upbm affinity estimate (log intensity, higher = more binding, comparable within an allelic series).

As to CCGCCAGC, the binding signal is 9.01 upbm affinity estimate (log intensity, higher = more binding, comparable within an allelic series) in the test with SIX6 [1]; 9.02 upbm affinity estimate (log intensity, higher = more binding, comparable within an allelic series) with SIX6 [2]; 9.07 upbm affinity estimate (log intensity, higher = more binding, comparable within an allelic series) in the test with SIX6 [3]; 9.02 upbm affinity estimate (log intensity, higher = more binding, comparable within an allelic series) in the test with SIX6 [4]; 9.06 upbm affinity estimate (log intensity, higher = more binding, comparable within an allelic series) with SIX6 [5]; 9.02 upbm affinity estimate (log intensity, higher = more binding, comparable within an allelic series) in the test with SIX6 [6]. The binding signal was 9.03 upbm affinity estimate (log intensity, higher = more binding, comparable within an allelic series) with SIX6 [7]; 9.05 upbm affinity estimate (log intensity, higher = more binding, comparable within an allelic series) in the test with SIX6 [8]; 9.1 upbm affinity estimate (log intensity, higher = more binding, comparable within an allelic series) in the test with SIX6 [9]; 9.05 upbm affinity estimate (log intensity, higher = more binding, comparable within an allelic series) with SIX6 [10]; 9.06 upbm affinity estimate (log intensity, higher = more binding, comparable within an allelic series) with SIX6 [11]; 9.05 upbm affinity estimate (log intensity, higher = more binding, comparable within an allelic series) with SIX6 [12]. The binding signal in the test with SIX6 [13] was 9.03 upbm affinity estimate (log intensity, higher = more binding, comparable within an allelic series).

For GTATGATA, the binding signal with SIX6 [1] was 11 upbm affinity estimate (log intensity, higher = more binding, comparable within an allelic series); with SIX6 [2], 10.5 upbm affinity estimate (log intensity, higher = more binding, comparable within an allelic series); with SIX6 [3], 11.1 upbm affinity estimate (log intensity, higher = more binding, comparable within an allelic series); in the test with SIX6 [4], 10.1 upbm affinity estimate (log intensity, higher = more binding, comparable within an allelic series); with SIX6 [5], 10.6 upbm affinity estimate (log intensity, higher = more binding, comparable within an allelic series); with SIX6 [6] it was 11 upbm affinity estimate (log intensity, higher = more binding, comparable within an allelic series). Further, the binding signal in the test with SIX6 [7] is 10.5 upbm affinity estimate (log intensity, higher = more binding, comparable within an allelic series); with SIX6 [8], 11.2 upbm affinity estimate (log intensity, higher = more binding, comparable within an allelic series); in the test with SIX6 [9], 11.2 upbm affinity estimate (log intensity, higher = more binding, comparable within an allelic series); with SIX6 [10], 11 upbm affinity estimate (log intensity, higher = more binding, comparable within an allelic series); with SIX6 [11] it was 10.9 upbm affinity estimate (log intensity, higher = more binding, comparable within an allelic series); with SIX6 [12], 11 upbm affinity estimate (log intensity, higher = more binding, comparable within an allelic series). The binding signal with SIX6 [13] was 10.9 upbm affinity estimate (log intensity, higher = more binding, comparable within an allelic series).
